Data published in PubChem BioAssay (NCI).
Compounds without any hit were thinned out: in the full panel of roughly 83,000, 20% have a hit.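 Growth was measured after 48 h exposure to one concentration of compound in 96-well plates. Values under 10 count as active.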 A number with no mark means an inactive call. The source made the active and inactive calls.

How the values were obtained:
Assay in all cases: NCI-60 one-dose screen, 48 h (100 = growth as untreated, 0 = no growth, -100 = all killed)
Settings in all cases: 10 µM
RPMI-8226 leukemia = system: RPMI-8226 leukemia
OVCAR-8 ovarian = system: OVCAR-8 ovarian
OVCAR-5 ovarian = system: OVCAR-5 ovarian
OVCAR-4 ovarian = system: OVCAR-4 ovarian
SK-OV-3 ovarian = system: SK-OV-3 ovarian
IGROV1 ovarian = system: IGROV1 ovarian
OVCAR-3 ovarian = system: OVCAR-3 ovarian
HS 578T breast = system: HS 578T breast
NCI/ADR-RES ovarian = system: NCI/ADR-RES ovarian
T-47D breast = system: T-47D breast
BT-549 breast = system: BT-549 breast
MDA-MB-435 melanoma = system: MDA-MB-435 melanoma
SW-620 colon = system: SW-620 colon
MCF7 breast = system: MCF7 breast
HCT-116 colon = system: HCT-116 colon
HCC-2998 colon = system: HCC-2998 colon
KM12 colon = system: KM12 colon

| Structure (SMILES) | growth (RPMI-8226 leukemia) | growth (OVCAR-8 ovarian) | growth (OVCAR-5 ovarian) | growth (OVCAR-4 ovarian) | growth (SK-OV-3 ovarian) | growth (IGROV1 ovarian) | growth (OVCAR-3 ovarian) | growth (HS 578T breast) | growth (NCI/ADR-RES ovarian) | growth (T-47D breast) | growth (BT-549 breast) | growth (MDA-MB-435 melanoma) | growth (SW-620 colon) | growth (MCF7 breast) | growth (HCT-116 colon) | growth (HCC-2998 colon) | growth (KM12 colon) |
| --- | --- | --- | --- | --- | --- | --- | --- | --- | --- | --- | --- | --- | --- | --- | --- | --- | --- |
| COc1ccc(-c2nc(-c3nc4ccc(Cl)cc4[nH]3)c3ccccn23)cc1 | 49.3% | -27.1% (active) | 82.5% | -77% (active) | -47.8% (active) | 84.8% | 8.15% (active) | -19.3% (active) | 33.6% | 64.7% | 42.9% | 58.3% | 75.2% | 41.5% | 4.9% (active) | 69.3% |  |
| CC1(C)Cc2c(sc3ncn4nc(-c5ccc(O)cc5)nc4c23)CO1 | 57.7% | 58.5% | 86.6% | 64.1% | 79.8% | 75.5% | 86.5% | 65.3% | 64.7% | 48.7% | 65.1% | 77.4% | 94.5% | 66.5% | 81.7% | 118% |  |
| COc1ccc(-c2nn(-c3cccc(NC(=O)Nc4ccccc4)c3)cc2-c2ccncc2)cc1Cl | -35.3% (active) | 0.341% (active) | 35.5% | 41.4% | 80.5% | 33.3% | 39.4% | 31.9% | 22.4% | 30.9% | -40.9% (active) | -66.5% (active) | -19.7% (active) | 0.285% (active) | 5.36% (active) | -71.1% (active) | -16.2% (active) |
| COc1ccc(NC(=O)Cc2nc3nc4sc(C)c(C)c4c(=O)n3[nH]2)cc1 | 90.5% | 101% | 108% | 113% | 104% | 101% | 115% | 107% | 103% | 96.2% | 103% | 105% | 104% | 96% | 101% | 98.1% | 104% |
| COc1ccc(-c2nnc(-c3c(-c4ccccc4)nc4ncccn34)o2)cc1OC | 94.8% | 99% | 91.7% | 93.1% | 95.9% | 98.5% | 108% | 98.3% | 101% | 87.2% | 88.6% | 117% | 109% | 102% | 103% | 106% | 100% |
| COc1ccc(/C=C/C(=O)Nc2ccc(-c3nc4ccc(F)cc4s3)cc2)cc1 | 75.4% | 103% | 112% | 83.2% | 114% | 104% | 113% | 111% | 111% | 91% | 86.7% | 97% | 106% | 38.9% | 88.5% | 99.1% | 101% |
| N#CC1=C(Nc2ccccc2Cl)SC(c2ccccc2O)NC1=O (centres undefined) | 97.1% | 111% | 105% | 111% | 116% | 102% | 127% | 116% | 110% | 111% | 111% | 120% | 105% | 105% | 109% | 109% | 116% |
| CN1c2ccccc2[C@]2(Cc3ccccc3)Cc3ccccc3N[C@H]12 | 98.9% | 106% | 93.8% | 91% | 122% | 88.8% | 120% | 110% | 107% | 109% | 122% | 117% | 101% | 94.1% | 91.8% | 103% | 104% |
| COc1ccc(OC)c(NC(=O)c2sc3nc4c(cc3c2N)C(=O)CCC4)c1 | 95.8% | 96.1% | 101% | 109% | 44.7% | 96.4% | 118% | 96.8% | 91% | 93.9% | 93.7% | 28.4% | 82.3% | 81.3% | 97% | 78.6% | 74.8% |
| Cc1cc(Nc2ccc(Cl)cc2)nc(NCCCNc2ccnc3cc(Cl)ccc23)n1 | -59.8% (active) | -53.5% (active) | -5.16% (active) | -3.7% (active) | -78.7% (active) | 6.54% (active) | -80.1% (active) | -53.4% (active) | 2.15% (active) | -90.2% (active) | -86.7% (active) | -88.6% (active) | -67.4% (active) | -100% (active) | -97.4% (active) | -88.9% (active) | -33.4% (active) |
| COc1cc(Nc2ccnc(NCCCNc3ccnc4cc(Cl)ccc34)n2)cc(OC)c1 | -45.3% (active) | 3.57% (active) | 44.7% | 2.29% (active) | 14.7% | 27.2% | -58.3% (active) | -53.1% (active) | 50.7% | -63.1% (active) | 19.7% | -81.9% (active) | -43.3% (active) | 3.36% (active) | -53.6% (active) | -65% (active) | 47.1% |
| CCCCCCN1CCN(Cc2ccc(N(CC)CC)cc2)C(=O)C1=O | 4.35% (active) | 28.3% | 58.8% | 54.6% | 32.5% | 32.1% | 5.54% (active) | 20.6% | 0.986% (active) | 25.5% | 68.1% | -79.5% (active) | 24% | 17.2% | 34.2% | 52% | 28.5% |
| COc1ccc2c(c1)C(=O)c1c-2c(=O)n(CCCN(C)C)c2cc(OC)c(OC)cc12 | 66.6% | 62.1% | 130% | 74.4% | 69.9% | 67.2% | 94.9% | 119% | 58.7% | 81.2% | 86.1% | 80.9% | 56.8% | 28.4% | 53.1% | 82.8% | 69.5% |
| Cc1cc(=O)[nH]c(N/N=C/c2ccccc2O)n1 | 68.6% | 83.3% | 95.2% | 22.4% | 78.3% | 59.6% | 6.7% (active) | 104% | 16.3% | 48.7% | 101% | 72.1% | 56.5% | 4.95% (active) | 8.06% (active) | 54.3% | 51.2% |
| O=C1Nc2ccccc2C1=NC1CCCCC1 | 103% | 98.1% | 106% | 96.3% | 95.4% | 88.5% | 103% | 116% | 103% | 83.1% | 96.1% | 106% | 105% | 98% | 105% | 107% | 95.9% |
| COc1ccc(-c2nc3ccccn3c2-c2nnc(-c3cc(OC)c(OC)c(OC)c3)o2)cc1 | 75.1% | 35.5% | 82.7% | 64.8% | 44.3% | 87% | 40.4% | 82.2% | 63.7% | 48% | 42.7% | 96.2% | 74.9% | 63.4% | 32.1% | 85.4% | 65% |
| CCCCCCCCCCCCCC[n+]1ccc(C(N)=O)cc1 | -41.2% (active) | 1.18% (active) | -4.86% (active) | 32.4% | 34.3% | 110% | -27.1% (active) | -14.5% (active) | 96.1% | 46.9% | -50.9% (active) | 8.53% (active) | 7.11% (active) | 22.8% | 6.07% (active) | 6.43% (active) | -87.2% (active) |
| COc1ccc(-c2cc(-c3ccc(N(C)C)cc3)c(C#N)c(N3CCCC3)n2)cc1 | 38.7% | 83.3% | 64.8% | 81.4% | 72.7% | 64.9% | 105% | 103% | 61.8% | 67% | 74.4% | 90.4% | 94.4% | 103% | 67.7% | 83.6% | 95.4% |
